Screens from PubChem BioAssay.
SMN2 splice up = qHTS Assay for Enhancers of SMN2 Splice Variant Expression; HEK293 SMN2-luciferase splicing reporter, luminescence, 30-36 h; Potency, µM (top dose mostly 46.1 µM), most hits filed as activators; 2.8% of 210,000 active; AID 1458, 2008; further: nearly all actives have a fitted effect of over 55% in size
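qHTS luciferase splicing reporter: luminescence rises when SMN2 exon 7 is included in transfected HEK293 cells. Compound exposure lasted 30-36 h at 37C, with 4.5 mM final sodium butyrate as control, followed by a ONE-Glo read.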
Rab9 promoter act = qHTS Assay for Rab9 Promoter Activators; Huh7 Rab9 promoter-luciferase reporter, luminescence, 24 h; Potency, µM (doses to about 9.22 µM), hits mostly activators; 2.8% of 320,000 active; AID 485297, 2010; further: nearly all actives have a fitted effect of over 60% in size
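Huh7 cells stably carrying Rab9 promoter–luciferase reporter, plated 1500 cells/well, compound added after 2 h and incubated 24 h at 37 °C; luciferase luminescence then read after 10 min with detection reagent.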
KinaseGlo FLuc = Counterscreen for Luciferase (Kinase-Glo TM) Inhibition; Kinase-Glo luciferase, ATP luminescence, 8 min; Potency, µM (doses to about 38.3 µM), actives largely listed as inhibitors; 0.28% of 200,000 active; further: nearly all actives have a fitted effect of over 60% in size
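Inhibition of Kinase-Glo luciferase light generation was assessed at 10 uM ATP in pH 7.2 imidazole buffer, with luminescence measured after eight minutes at ambient temperature.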
ELG1 genotoxic = qHTS screen for small molecules that induce genotoxicity in human embryonic kidney (HEK293T) cells expressing luciferase-tagged ELG1; HEK293T ELG1-luciferase reporter, luminescence, 16 h; Potency, µM (series often up to 46 µM), actives largely listed as activators; 1.3% of 330,000 active; further: nearly all actives have a fitted effect of over 60% in size
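Luminescence read-out: rising ELG1-luciferase signal, reflecting elevated ELG1 protein under genetic stress, flags genotoxic compounds. Cells were treated for 16 hr at 37 °C before ONE-Glo detection.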
NPC1 prom act = qHTS Assay for NPC1 Promoter Activators; Huh7 NPC1 promoter luciferase reporter, 24 h; Potency, µM (doses to about 9.22 µM), usual class: activators; 2.4% of 320,000 active; further: nearly all actives have a fitted effect of over 60% in size
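Huh7 cells stably carrying NPC1 promoter–luciferase, plated in Opti-MEM with 10% FBS for 2 h, were exposed to compound in DMSO for 24 h at 37 °C; luciferase reagent was added for 10 min and luminescence read.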
FLuc modulator = qHTS profiling assay for firefly luciferase inhibitor/activator using purifed enzyme and Km concentrations of substrates (counterscreen for miR-21 project) | Luciferin 4-monooxygenase (Photinus pyralis), P08659 | purified FLuc, Km substrates, luminescence inhibition | Potency, µM (titrated, usually from 57.5 µM), hits mostly inhibitors | 6.9% of 360,000 active; further: nearly all actives have a fitted effect of over 55% in size
Target sequence (P08659 whole entry, looked up): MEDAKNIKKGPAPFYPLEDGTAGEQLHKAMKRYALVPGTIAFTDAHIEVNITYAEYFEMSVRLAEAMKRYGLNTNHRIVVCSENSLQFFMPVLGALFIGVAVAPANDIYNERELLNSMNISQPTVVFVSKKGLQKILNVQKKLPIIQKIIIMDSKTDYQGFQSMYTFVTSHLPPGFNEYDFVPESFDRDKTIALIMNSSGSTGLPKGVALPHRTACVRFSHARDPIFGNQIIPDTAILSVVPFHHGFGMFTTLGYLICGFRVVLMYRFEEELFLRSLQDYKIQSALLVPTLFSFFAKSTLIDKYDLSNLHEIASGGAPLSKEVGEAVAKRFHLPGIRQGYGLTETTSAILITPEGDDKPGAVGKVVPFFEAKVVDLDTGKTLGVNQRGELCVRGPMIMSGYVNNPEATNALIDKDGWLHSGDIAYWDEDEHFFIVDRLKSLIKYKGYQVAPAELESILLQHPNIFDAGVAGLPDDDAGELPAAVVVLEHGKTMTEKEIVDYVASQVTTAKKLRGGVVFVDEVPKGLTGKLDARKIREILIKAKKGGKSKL
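Biochemical qHTS of compounds, final roughly 60 µM downward over six points, against 10 nM purified firefly luciferase using Km concentrations of substrates (10 uM D-luciferin, 10 uM ATP) in Tris acetate pH 7.5 buffer; luminescence output.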
A number is an active result; 0 = inactive; ? = inconclusive; - = not tested or not shown; [ ] = another dose, or the depositor's remark. In the library only some 7.4% were active in any assay of this set; here they are far more common. The call rests on the fitted dose curve; in most records, active means well fitted curve in the direction sought with a large enough effect; inconclusive means small, poorly fitted or top-dose-only effect, or another doubt; inactive means no such curve, though single readings can be large; an effect the other way counts as inactive or inconclusive.

SMILES | SMN2 splice up | Rab9 promoter act | KinaseGlo FLuc | ELG1 genotoxic | NPC1 prom act | FLuc modulator
CC1CCN(Cc2nc(-c3ccccc3)no2)CC1 | - | 2.82µM | - | 5.17µM | 2.82µM | 12µM
CC(=O)c1ccc(NC(=O)c2sc(-n3nc(C)c(CCC(C)C)c3C)nc2C)cc1 | - | - | - | - | - | 0
Cc1ccc(Cl)cc1N(C)C(=O)c1cc2c(Cl)nc3ccccc3c2s1 | 0 | - | - | - | - | ?
Cc1cc(C)nc(N2CCC(C(=O)NNC(=O)Cc3ccccc3)CC2)n1 | - | 0 | - | 0 | 0 | 0
CC(C)C(C(=O)O)N1C(=O)/C(=C/c2cccn2C)SC1=S (stereo not given) | 0 | 0 | 0 | 0 | 0 | 21.3µM
CCc1ccc(-n2c(=O)c3sc4ccccc4c3n(CC(=O)N3CCCC3)c2=O)cc1 | 0 | - | - | - | - | 0
COc1ccccc1C(CNC(=O)c1oc2ccccc2c1C)N1CCCC1 (stereo not given) | - | 0 | - | 0 | 0 | 24µM
CCCc1cc(C(=O)Nc2cccc(C(C)=O)c2)no1 | 0 | ? | 0 | ? | 3.2µM | ?
CCC(C)NC(=O)C1CCN(C(=O)c2cc3sccc3n2Cc2ccc(Cl)cc2)CC1 (stereo not given) | 0 | - | - | - | - | 0
O=C(Nc1ccccc1C(=O)OCc1cc(=O)n2c3c(sc2n1)CCCC3)c1ccc(F)cc1 | - | - | - | - | - | 0
Cc1ccccc1NC(=O)CCn1cnc2onc(-c3ccc(F)cc3)c2c1=O | - | - | - | - | - | 0
N#C/C(=C\c1ccc[nH]1)C(=O)Nc1ccccc1Cl | - | ? | - | ? | 0.71µM | 0
O=C(N/N=C/c1coc2ccccc2c1=O)c1ccc(Cl)cc1 | - | 0 | - | 0 | 0 | 0
CCOc1ccc(NC(=O)NC2CCCCCCC2)cc1 | - | 3.5µM | - | 10µM | 1.8µM | 5.4µM
COc1cccc(C(=O)N/N=C(\C)CC(=O)Nc2ccc(N(C)C)cc2)c1 | - | 0 | - | 0 | 0 | ?
O=C1/C(=C/c2cccs2)Sc2ccccc21 | ? | ? | ? | ? | 0 | 1.07µM
Cc1ccc(Oc2ccc(NC(=O)c3ccco3)cc2)cc1 | 0 | ? | 0 | ? | 3.2µM | 27µM
CCN(CC)c1ccc(/C=C(/C#N)C(=O)NCc2ccccc2)o1 | - | ? | 0 | 0 | 0 | 24µM
Cc1ccnc(Nc2nc(-c3ccc(Cl)cc3)cs2)c1 | - | 2.82µM | - | ? | 2.82µM | 2.69µM
O=C(CSc1ccccc1)Nc1nccs1 | 0 | ? | 0 | 0 | 0 | 0
CCc1ccc(OC(=O)Nc2ccccc2)cc1 | - | ? | - | 0 | 0 | 9.5µM
COc1cc(CNc2ncnc3c2[nH]c2ccc(C)cc23)cc(OC)c1 | - | 0 | - | 0 | 0 | 27µM
CCc1c(C(=O)Nc2ccc(C)c(C)c2)[nH]c(C)c1C(C)=O | - | 3.2µM | - | ? | ? | 15µM
CC(=O)c1cccc(N=Nc2c(C)[nH]c3ccccc23)c1 | 0 | 0 | 0 | 0 | 0 | 24µM
O=c1[nH]c2ccc(NCc3ccc(-c4ccc(F)cc4)o3)cc2[nH]1 | - | - | - | - | - | 0
SMILES | SMN2 splice up | Rab9 promoter act | KinaseGlo FLuc | ELG1 genotoxic | NPC1 prom act | FLuc modulator
CC(C)c1nn2c(=O)cc(COC(=O)c3ccccc3NC(=O)COc3ccccc3)nc2s1 | - | - | - | - | - | 21µM
COc1ccc(NC(=O)CCCSc2nc(-c3ccco3)cc(C(F)(F)F)n2)cc1 | 0 | - | - | - | - | 0
CCN1CCN(c2ncnc3c2cnn3-c2ccccc2)CC1 | 0 | 0 | 0 | ? | ? | 23.9µM
COc1ccccc1N(Cc1ccccc1)S(=O)(=O)c1cccc(C(=O)Nc2cc(C)ccn2)c1 | - | ? | - | ? | ? | 0.67µM
CCN(CC(=O)Nc1ccc2c(c1)OCCO2)C(=O)/C=C/c1ccc(OC)cc1OC | - | 0 | - | ? | 0 | 15µM
CNC(=O)c1c(NC(=O)C2=COCCO2)sc2c1CCCC2 | - | 0 | - | 0 | 0 | 17µM
COC(=O)c1ccc(C(/C=C/[C@@H](C)C(=O)NCCc2c[nH]c3ccccc23)NC(=O)OCc2ccccc2)cc1 (stereo not given in full) | 0 | - | 0 | - | - | -
COc1ccc(/C=N/NC(=O)c2ccc(COc3ccccc3Cl)o2)c(OC)c1C | 0 | 0 | 0 | 0 | 0 | 0
Clc1ccccc1CSc1cc2c(nn1)-c1ccccc1CC2 | 20µM | 2.5µM | 0 | ? | ? | 5.4µM
CCc1ccc(OCC(=O)N(Cc2ccco2)Cc2ccccc2Cl)cc1 | 0 | - | - | - | - | 0
Cc1ccc(N(C)C(=O)Cn2nc(Cc3ccncc3)c3ccccc3c2=O)cc1C | 0 | - | - | - | - | 0
Cc1cc(/C(N)=N/OC(=O)c2cccc(Cl)c2)no1 | - | 0 | - | ? | 0 | 6.75µM
O=C(CCN1C(=O)C2CCCCC2C1=O)Nc1nc2c(F)cc(F)cc2s1 (stereo not given) | - | 1.41µM | - | ? | 2.51µM | 0
Cc1cccc(C#Cc2ccccc2)n1 | 13µM | 5µM | 13µM | 8.2µM | 5.8µM | 6µM
CCNC(=O)COC(=O)c1cc(C)nc2ccccc12 | 0 | 0 | 0 | 0 | 0 | 0
COc1cc(N/N=C(\C)c2ccc(O)c(C)c2)nc(-c2ccccc2)n1 | - | 0 | 0 | 0 | 0 | 15µM
CCCCCn1c(=N)n(CC(O)COc2cccc(C)c2)c2ccccc21 (stereo not given) | 0 | - | - | - | - | 0
O=C(COc1ccccc1C(=O)N/N=C\c1ccc(O)c(O)c1)N/N=C/c1ccc(O)c(O)c1 | ? | 0 | 0 | 0 | 0 | 6.75µM
CCn1c(-c2ccccc2O)n[nH]c1=S | 0 | 0 | 0 | 0 | 0 | 0
Cc1cccc(-c2cc(C(=O)Nc3ccc4c(c3)OCCO4)c3ccccc3n2)c1 | 0 | 0 | 0 | 0 | 0 | 6.7µM
CCOc1ccc(/C=C/C(=O)c2c(O)c3ccccc3oc2=O)cc1 | 0 | 0 | 0 | 0 | 0 | 11µM
CCOc1ccc(C(=O)Oc2c(Sc3ccccc3)c(C)nn2C(C)(C)C)cc1OCC | 0 | - | - | - | - | 0
COc1ccc(-c2csc(NC3=NCCCCC3)n2)cc1 | 0[1.84 µM] | ? | 0 | 0 | ? | 12µM
Cc1ccc(Cn2ccnc2SCC(=O)Nc2ccc3c(c2)OCO3)cc1 | - | - | - | - | - | 0
COc1ccc(/C=C\C(=O)Oc2cccc(/C=N/NC(=O)Cc3ccc(OC)c(OC)c3)c2)cc1 | 12.6µM | ? | 0 | ? | ? | 10.7µM
Cc1cccc(C(=O)Nc2nnc(SCC(=O)NC3CC3)s2)c1 | - | ? | - | ? | ? | 19µM
O=C(CC1CCCC1)Nc1nc2ccccc2[nH]1 | 13µM | 2.8µM | 0 | 16µM | 3.5µM | 9.5µM
Cc1cc(NC(=O)c2cccs2)ncc1NC(=O)c1cccc(F)c1 | ? | 3.2µM | 0 | ? | 0 | 19µM
CCOC(=O)c1sc(NC(=O)C(C)Sc2nc(-c3ccccc3)cc(C(F)(F)F)n2)c(C(=O)OC)c1C (stereo not given) | 0 | - | - | - | - | 0
